Measured values reported in PubChem BioAssay AID1159580 (chemical genetic matrix, 2015).
In all, about 5,500 compounds went through this assay and about 2,000 (36%) were called active. Not shown: some 18% with an inconclusive outcome. No stated cut-off is given here; in the data, active means normalized growth mostly below about 0.91 (no sharp cut-off); inconclusive means no clear call, values can overlap the other calls; inactive means mostly above about 0.92. The list shows a part of the results.

Experiment: chemical genetic growth profiling, strain panel (AID 1159580);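 further: tested at 20 µM; growth read once vehicle control cultures reached saturation at 30 °C; 1 = growth at the plate median or of vehicle wells; lower values mean less growth of the strain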
Conditions: S. cerevisiae deletion strains, growth OD

Measured: normalized growth

Cc1cc(C2=CSC3=NCCN23)ccc1Cl
inactive: locus YAL013W, strain DEP1, active compounds read low 0.99 | locus YBR229C, strain ROT2, active compounds read low 1.01 | locus YDL101C, strain DUN1, active compounds read low 0.974 | locus YDL134C, strain PPH21, active compounds read low 0.989 | locus YDR150W, strain NUM1, active compounds read low 0.974 | locus YEL061C, strain CIN8, active compounds read low 1 | locus YGR078C, strain PAC10, active compounds read low 0.989 | locus YHR030C, strain SLT2, active compounds read low 0.872 | locus YHR087W, strain rtc3, active compounds read low 1.01 | locus YJL187C, strain SWE1, active compounds read low 1 | locus YJR043C, strain POL32, active compounds read low 0.999 | locus YJR075W, strain HOC1, active compounds read low 0.982 | locus YLR039C, strain RIC1, active compounds read low 1.02 | locus YLR058C, strain SHM2 (second series), active compounds read low 0.996 | locus YLR085C, strain ARP6, active compounds read low 0.933 | locus YLR262C, strain YPT6, active compounds read low 1.03 | locus YML094W, strain GIM5, active compounds read low 0.99 | locus YMR219W, strain ESC1, active compounds read low 0.987 | locus YMR263W, strain SAP30, active compounds read low 0.998 | locus YNL153C, strain GIM3, active compounds read low 0.992 | locus YNL298W, strain CLA4 (second series), active compounds read low 0.946 | locus YNL322C, strain KRE1, active compounds read low 0.989 | locus YNR030W, strain Alg12, active compounds read low 0.994 | locus YOL006C, strain TOP1, active compounds read low 0.752 | locus YPL055C, strain LGE1, active compounds read low 1.02 | locus YPL241C, strain CIN2, active compounds read low 0.975 | locus YPR135W, strain CTF4, active compounds read low 0.709
